The record followed here is PubChem BioAssay (EPA / NIEHS).

A word on the AC50: it is the midpoint of the concentration-response curve, whichever way the signal moves.

The structures appear in SMILES notation. Where “and” joins values, the source holds several entries; their conditions need not be identical. Equal entries are not always repeated. Some structures have more than one record in an assay (separate samples or runs), and their calls can disagree. Calls of active or inactive are those of the source. The calls were made as follows: active = hit-call score of the fitted dose curve at least 0.9, where 1 is the maximum; inactive = score below 0.9.

This test can be described thus: BSK_3C_Proliferation: Cell Proliferation Assessment in the BioMAP Diversity Plus: 3C Assay (AID 2283006).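 As to AC50: potency may reflect either rise or fall in cell number versus DMSO.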 The note with it: primary human endothelial cells (HUVEC). The method, then:
BSK_3C is a cell-based, multiplexed-readout assay that uses umbilical vein endothelium, a human vascular primary cell, with measurements taken at 24 hours after chemical dosing in a 96-well plate.BSK_3C_Proliferation is an assay component measured in the BSK_3C assay. It measures 0.1% sulforhodamine related to cell proliferation using Sulforhodamine staining technology.Data from the assay component BSK_3C_Proliferation was analyzed into 1 assay endpoint. This assay endpoint, BSK_3C_Proliferation, was analyzed with bidirectional fitting relative to DMSO as the negative control and baseline of activity. Using a type of viability reporter, measures of total protein for gain or loss-of-signal activity can be used to understand the viability at the cellular-level. Furthermore, this assay endpoint can be referred to as a secondary readout, because this assay has produced multiple assay endpoints where this one serves a viability function. To generalize the intended target to other relatable targets, this assay endpoint is annotated to the cell cycle intended target family, where the subfamily is proliferation.
The levels of cell surface (or secreted, indicated by the prefix "s") biomarker endpoints were measured by ELISA. Overt cytotoxicity to cells in confluent adherent cultures (all systems other than the BT system) was assessed by measuring total protein levels using sulforhodamine B (SRB) staining in parallel cultures at the time of biomarker measurements, indicated as SRB endpoints. For proliferation assays for adherent cell types, individual cell types are cultured at sub-confluence and relative cell numbers quantified by SRB staining at time points optimized for each system (48 h: 3C and CASM3C systems; 72 h: BT and HDF3CGF systems; 96 h: SAg system). SRB was performed by staining cells with 0.1% SRB after fixation with 10% TCA and reading wells at 560 nm.Viability and proliferation of PBMC (T cells) was quantified by Alamar Blue reduction for the SAg and BT systems. For PBMC viability (referred to as PBMC Cytotoxicity within the assay endpoint names), cells were plated (75,000/well in a 96-well plate) and then chemical samples added for 1 h before addition of activators, SEB and TSST-1 (20 ng/mL final concentration each). Cells were incubated for 90 h. Then, Alamar Blue (20 uL/well) (Invitrogen, Cat DAL1100) was added for 6 h, and the plates were read with a fluorescence microplate reader at 546/580 nm (excitation/emission). For PBMC proliferation, cells were plated and activated as above but incubated for only 16 h prior to addition of Alamar Blue. Plates were read after 6 h.
On to `CCOC(=O)C(O)(c1ccc(Cl)cc1)c1ccc(Cl)cc1`, for which the concentration at half-maximal activity (AC50) is 30.1 µM (active).

`O=C(NC(=O)c1c(F)cccc1F)Nc1cc(Cl)c(OC(F)(F)C(F)F)c(Cl)c1`: the result was inactive.

Regarding `Cc1cccc(C)c1N`, the result was inactive.

For `CO/C=C(/C(=O)OC)c1ccccc1COc1cccc(C(F)(F)F)n1`, the AC50 was 1.82 µM (active).

Consider `CCC(=O)O[C@H]1CC[C@H]2[C@@H]3CCC4=CC(=O)CC[C@]4(C)[C@H]3CC[C@]12C`, for which the AC50 was 23 µM (active).

On to `O=C(NC(=O)c1cc(F)c(F)cc1Cl)Nc1cc(F)ccc1N1CCC(C(=O)O)CC1`, for which the result was inactive.

Regarding `N#Cc1ccc(N(CC(N)=O)CC(F)(F)F)cc1C(F)(F)F`, the result was inactive.

On to `Nc1ccc(-c2ccc(N)cc2)cc1`, for which the outcome was inactive.

Regarding `Cc1cc(O)ccc1Cl`, the outcome was inactive.

As for `CCC(C)(c1ccc(O)cc1)c1ccc(O)cc1`, the AC50 was 26.8 µM (active).

Turning to `Sc1ccccc1`, the result was inactive.

Turning to `O=C(O)C(F)(F)C(F)(F)C(F)(F)C(F)(F)C(F)(F)F`, the result was inactive.

As to `CC1=C2C[C@H]3[C@@H](CC=C4C[C@@H](O)CC[C@@]43C)[C@@H]2CC[C@]12O[C@@H]1C[C@H](C)CN[C@H]1[C@H]2C`, the result was inactive.

In the case of `Clc1ccc(C(Cl)(Cl)Cl)cc1`, the outcome was inactive.

For `Cc1ccccc1CO[C@@H]1C[C@@]2(C(C)C)CC[C@]1(C)O2`, the result was inactive.

As for `C=CC(N)=O`, the outcome was inactive.

Consider `Clc1ccc(C(c2ccccc2Cl)C(Cl)(Cl)Cl)cc1` (stereo not given), for which the AC50 is 7.61 µM (active).

As to `CN(C)CCO`, the result was inactive.

As to `CCSC(=O)N(CC)C1CCCCC1`, the outcome was inactive.

In the case of `C1CC2OC2CC1C1CO1` (stereo not given), the outcome was inactive.

As for `O=C(O)C(F)(F)C(F)(F)C(F)(F)C(F)(F)C(F)(F)C(F)(F)C(F)(F)C(F)(F)C(F)(F)F`, the AC50 was 36.3 µM (active) and 46.6 µM (active) and 45.4 µM (active).

With `Cc1ccccc1O`, the outcome was inactive.

Take `O=C(O)C(F)(F)C(F)(F)C(F)(F)C(F)(F)C(F)(F)C(F)(F)C(F)(F)C(F)(F)F`: the result was inactive; the AC50 was 49.7 µM (active) and 48 µM (active).

Take `CCOCCOC(C)=O`: the result was inactive.

In the case of `C=CC(=O)NCNC(=O)C=C`, the outcome was inactive.

For the compound `Cc1ccc(O)c(C)c1`, the outcome was inactive.

In the case of `Oc1ccc(C(c2ccc(O)cc2)(C(F)(F)F)C(F)(F)F)cc1`, the AC50 was 12.8 µM (active).

For the compound `Cc1ccccc1[N+](=O)[O-]`, the outcome was inactive.

Take `O=NN(c1ccccc1)c1ccccc1`: the AC50 is 6.14 µM (active).

As to `COS(=O)(=O)OC`, the outcome was inactive.

As for `CCC(C)c1cc([N+](=O)[O-])cc([N+](=O)[O-])c1O` (stereo not given), the half-maximal activity concentration (AC50) is 8.95 µM (active).

Regarding `CC(C)C(=O)OCC(C)(C)C(OC(=O)C(C)C)C(C)C` (stereo not given), the AC50 is 31.6 µM (active).

`CCCCCCCCCC[N+](C)(C)CCCCCCCCCC`: the AC50 is 1.8 µM (active).

Take `O=C(N[C@H]1CN2CCC1CC2)c1cc2ccoc2cn1`: the result was inactive.

`O=S(=O)(O)C(F)(F)C(F)(F)C(F)(F)C(F)(F)F`: the result was inactive.

In the case of `CCOP(=S)(OCC)SCSC(C)(C)C`, the AC50 is 29.3 µM (active).

For the compound `Cc1cccc([N+](=O)[O-])c1`, the outcome was inactive.

`CC#Cc1cc(C)nc(Nc2ccccc2)n1`: the AC50 was 17.9 µM (active).

As to `Nn1cnnc1`, the outcome was inactive.
